Values without a mark were called inactive. The rule behind the calls is not given here.

The test deals with Botulinum neurotoxin type F light chain protease (Clostridium botulinum). The test can be described thus: Clostridium botulinum type F light chain protease inhibitors, microsphere substrate cleavage, validation (AID 588459). The note with it: multiplex microsphere protease substrate cleavage assay, flow cytometry; at 10 µM; stronger effect = higher value.
Turning to `CNC(=O)Oc1ccc2c(c1)[C@]1(C)CCN(C)[C@@H]1N2C`, the inhibition is -0.4%.
The same measure for `C[C@]12C[C@H](O)[C@H]3[C@@H](CCC4=CC(=O)CC[C@@]43C)[C@@H]1CC[C@@H]2C(=O)CO`: 0.1%.
With `CC(C)CCNC(=O)[C@H](CC(C)C)NC(=O)[C@H]1O[C@@H]1C(=O)O`, the inhibition is -3.8%.
The same measure for `CC1CCCC(C)N1NC(=O)c1ccc(Cl)c(S(N)(=O)=O)c1` (configuration not stated): -0.2%; for `CC(C)[C@H]1CN(C)CCN1Cc1cn(C)nc1-c1cccc(Cl)c1`: 12%; for `Fc1ccccc1CNCCC(Cc1ccccc1)c1ccc2c(c1)OCO2` (configuration not stated): -8.9%.
Next, `O=C(c1cccc2ccccc12)C1CCCN(C(=O)CCN2CCCO2)C1` (configuration not stated): 1.2%; `CCOC(=O)c1cccc(P(C)(C)=O)c1`: -1.1%; `CC1(C)c2ccccc2N2CC(=O)NC21/C=C/c1ccco1` (configuration not stated): 3.2%.
As for `CC(=O)NCCCCCCNC(C)=O`, the inhibition was 5.8%.
Next, `COc1ccc(NC(=O)C2C(=O)N(CCO)C3(C)CC2c2ccccc2O3)cc1` (configuration not stated): 0.1%.
The same measure for `Cc1ccccc1C(=O)Oc1ccc(Sc2ccc(O)cc2)cc1`: -2%.
Consider `CC1(C)Cc2nc3oc4c(NCc5ccccc5)ncnc4c3cc2CO1`, for which the inhibition is 0.7%.
Next, `NC(=O)c1cnccn1`: 0.4%; `COc1cc(COc2ccc3c(C)c(Cc4ccccc4)c(=O)oc3c2)cc(OC)c1OC`: 3.5%; `CC(=O)NC(Cc1ccccc1)C(=O)OCC(=O)c1ccccc1` (configuration not stated): -2.6%.
For the compound `COc1ccc(C2(CCN=Cc3ccc(N(C)C)cc3)CCOC(C)(C)C2)cc1` (configuration not stated), the inhibition was 9.1%.

For the origin of these results see PubChem BioAssay.
